Bioassay records: PubChem BioAssay, National Center for Advancing Translational Sciences (NCATS)
TSHR antagonist: blocks TSH signaling through the human TSH receptor; TSHR-expressing cells, TSH-stimulated cAMP HTRF, 2 h; stronger effect = lower value; AID 504810; P16473; 330,000 compounds, 0.2% hits; activity change, negative = inhibition, % at 11.5 µM;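 active = activity change below a set negative limit, meaning inhibition stronger than a set level, cut at about -70% in these data; inconclusive = activity change between two set negative limits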; note: % is set by controls: 0 for no effect and ±100 for the full control effect
Target sequence (P16473 whole entry, looked up): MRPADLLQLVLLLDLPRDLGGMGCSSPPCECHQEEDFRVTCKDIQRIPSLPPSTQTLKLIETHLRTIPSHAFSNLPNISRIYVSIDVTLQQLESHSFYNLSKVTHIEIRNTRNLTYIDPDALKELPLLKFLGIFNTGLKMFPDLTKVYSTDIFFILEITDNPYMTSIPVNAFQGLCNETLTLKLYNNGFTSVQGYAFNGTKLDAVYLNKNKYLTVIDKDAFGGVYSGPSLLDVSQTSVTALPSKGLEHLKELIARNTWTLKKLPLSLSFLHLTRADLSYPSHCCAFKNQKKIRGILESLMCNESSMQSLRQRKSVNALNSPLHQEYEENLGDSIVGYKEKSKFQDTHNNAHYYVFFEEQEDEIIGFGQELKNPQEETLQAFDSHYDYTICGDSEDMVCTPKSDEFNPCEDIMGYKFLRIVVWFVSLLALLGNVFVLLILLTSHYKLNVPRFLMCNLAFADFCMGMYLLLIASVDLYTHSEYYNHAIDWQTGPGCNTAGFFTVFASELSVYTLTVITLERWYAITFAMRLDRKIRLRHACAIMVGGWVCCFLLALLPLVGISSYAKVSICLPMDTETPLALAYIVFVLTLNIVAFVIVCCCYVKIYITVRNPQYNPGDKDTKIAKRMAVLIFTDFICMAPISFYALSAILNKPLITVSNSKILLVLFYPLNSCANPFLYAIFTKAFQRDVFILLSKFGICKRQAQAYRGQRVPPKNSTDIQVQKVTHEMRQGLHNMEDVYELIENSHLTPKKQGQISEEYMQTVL
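TSHR-expressing cells were treated with compounds, then stimulated with TSH at EC80 (4nM final) for 2 hours at 37 deg C. Cellular cAMP was measured by HTRF competition between lysate cAMP and cAMP-d2 for a cryptate-labelled anti-cAMP antibody.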
TRb SRC2 PPI: disrupts binding of human TR beta to SRC2; P10828; TRbeta-SRC2 peptide binding, fluorescence polarization; receptor liganded with 1 µM T3; 280,000 compounds, 0.065% hits; Potency, µM (titrated, usually from 106 µM), for the others: at the top dose activity change, negative = inhibition, hits mostly inhibitors; AID 1469;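 note: potency is the fitted concentration of half-maximal effect; plate controls were bound peptide for no effect and peptide without receptor for full effect; nearly all actives have a fitted effect of over 50% in size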
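Human TRb ligand-binding domain (0.6 uM) is mixed with 20 nM Texas Red SRC2 peptide and 1 uM T3; after compound addition and 5 hr at ambient temperature, polarization is measured and normalized to unbound and bound controls.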
TCR activator: T cell receptor activation | primary human leukocytes, anti-CD3, IL-2 HTRF, 48 h | Potency, µM (top dose mostly 9.22 µM), for the others: at the highest dose activation of IL-2 secretion, most hits filed as activators | 330,000 tested, under 10 active; note: % of control where 0% means no effect
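IL-2 release read by HTRF sandwich (Eu cryptate donor, d2 acceptor, 665 nm emission) after 48 hr exposure of primary human leukocytes to compound together with anti-CD3 beads in the absence of co-stimulatory signals.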
TexasRed fluor: alters Texas Red total fluorescence, flagging assay interference; 280,000 compounds, 0.29% hits; TRb/SRC2 Texas Red total fluorescence interference; AID 1479; Potency, µM (series often up to 106 µM), for inactives: top-dose fluorescence change, negative = quenching; active = well fitted curve in either direction with a large enough effect; inconclusive = small, poorly fitted or top-dose-only effect; note: potency is the fitted concentration of half-maximal effect; % is set by controls: 0 for no effect and ±100 for the full control effect
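Flags fluorescent or light-absorbing compounds by total fluorescence, S + 2P, at 555 nm excitation and 632 nm emission. Mixture: 20 nM Texas Red SRC2 peptide, 0.6 uM human TRb LBD, 1 uM T3, 5% DMSO; compound exposure 5 h at ambient temperature.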
Coupling enz: counter-screen for Giardia aldolase inhibitors: coupling enzyme system. coupling enzyme system counterscreen, AmpLite Red fluorescence. activity change, negative = inhibition, % at 58.2 µM, hits read low. AID 2472. 290,000 compounds, 0.67% hits; in the data active = activity change below about -30%; note: % is set by controls: 0 for no effect and ±100 for the full control effect
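Counterscreen of the coupled detection system alone, without aldolase: glyceraldehyde-3-phosphate coupling enzymes plus AmpLite Red readout. Compounds at 57.5 uM final, 10 min RT preincubation, 20 min RT reaction, fluorescence 525/598 nm.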
NPSR antagonist: neuropeptide S receptor (human) antagonism, cAMP; Q6W5P4; CHO-NPSR cells, cAMP TR-FRET, antagonist mode; Potency, µM (titrated, usually from 38.3 µM), inactives show at the highest dose activity change, negative = inhibition, usual class: inhibitors; 220,000 compounds, 1% hits; note: potency is the fitted concentration of half-maximal effect; % is set by controls: 0 for no effect and ±100 for the full control effect; nearly all actives have a fitted effect of over 50% in size
An asterisk follows results filed as active; ? = inconclusive; nt = no result shown; ! = a repeat was not active; [ ] = dose if it differs, or a comment. In the library only some 1% were active in any assay of this set; here they are far more common. Unless noted, calls come from the whole dose curve; as a rule, active = well fitted curve in the direction sought with a large enough effect; inconclusive = small, poorly fitted or top-dose-only effect, or another doubt; inactive = no such curve, though single readings can be large; an effect the other way counts as inactive or inconclusive.

SMILES | TSHR antagonist | TRb SRC2 PPI | TCR activator | TexasRed fluor | Coupling enz | NPSR antagonist
CCCc1cc(=O)[nH]c(SCC(=O)NC2CCCc3ccccc32)n1 (configuration not stated) | 3 | 4% | 3% | -1% | -38* | -4%
O=C(Nc1cccc(C(F)(F)F)c1)Nc1ccc(N2CCCC2)c(S(=O)(=O)Nc2ccccc2Cl)c1 | -15 | 5% | 2%[46.1 µM] | 1% | -9 | 10µM*
CCOc1ccccc1NC1=CC(=O)CC(c2ccccc2)C1 (configuration not stated) | -7 | -13% | 1% | 0% | 6 | 1.3µM*
O=C(N/N=C/c1ccc(-c2ccc(S(=O)(=O)Nc3ncccn3)cc2)o1)c1cc2ccccc2cc1O | 8 | ? | -5% | 16µM*[quencher] | 7 | -18%[46.1 µM]
O=C1c2ccccc2C(=O)c2c1ncn2-c1ccccc1 | 1 | 5% | -1%[46.1 µM] | -1% | -36* | 23%
O=C(CSc1nc(=O)n(Cc2ccccn2)c2c1CCC2)Nc1cccc(Cl)c1 | nt | -11% | nt | 1% | nt | nt
COc1ccc(NC(=S)Nc2cccc3cnccc23)cc1 | -11 | -2% | 2%[46.1 µM] | -2% | -37* | 12%
Cc1cc(O)c(C=Nc2cccc(Cl)c2)c(=O)o1 | 7 | ? | -2%[46.1 µM] | 45µM*[fluorescent] | 1 | 28%
CCc1nnc(NC(=O)CSc2nc(-c3ccccc3)cc(-c3ccc(OC)cc3)c2C#N)s1 | 5 | 1% | 8%[46.1 µM] | -1% | -10 | 7.9µM*
CC(C)Cc1c(C(=O)O)c(C(F)F)nc(C(F)(F)F)c1C1=NCCS1 | nt | 0%[201 µM] | nt | -2%[201 µM] | nt | nt
COc1ccc(/C=N/NC2=NS(=O)(=O)c3ccccc32)cc1 | -5 | nt | -4% | nt | 3 | nt
NC(=O)c1ccsc1NC(=O)c1ccc(S(=O)(=O)N2CCCC2)cc1 | -10 | 2% | -3% | 1% | 0 | 2µM*
CCOC(=O)c1cc(-c2cccnc2)nn1-c1ccccc1 | 9 | 0% | -8% | 2% | -6 | -4%
O=C(Nc1cccc(C(F)(F)F)c1)c1ccc2nc(-c3ccco3)c(-c3ccco3)nc2c1 | -16 | ? | 5% | 8.9µM*[quencher] | -39* | 3%[46.1 µM]
O=C(NN=Cc1cccc([N+](=O)[O-])c1)c1cccc2ccccc12 | nt | nt | 2% | nt | nt | nt
Cc1ccc(Cn2c(C(C)Nc3nc(-c4ccc(Cl)c([N+](=O)[O-])c4)cs3)nc3cc(C(F)(F)F)ccc32)cc1 (configuration not stated) | nt | nt | -5% | nt | nt | nt
CCOC(=O)c1c(C)oc2c1c1c(c3ccccc32)OCN(Cc2ccccn2)C1 | -27 | 1% | 7% | -2% | -37* | -10%[46.1 µM]
Oc1ccc(/C=N/N=C/c2ccc(O)c(O)c2)cc1O | -5 | nt | 7% | nt | -4 | nt
CCN1CCC(N(Cc2ccc(F)cc2)C(=O)Nc2ccc(C)c(F)c2)CC1 | nt | 3% | nt | 9% | nt | nt
CC1(C)c2ssc(=S)c2-c2ccccc2N1C(=O)c1ccco1 | -74* | 5% | nt | 1% | 2 | -28%[46.1 µM]
Cc1ccc(CNC(=O)CC(C)S(=O)(=O)c2ccc3c(c2)NC(=O)CO3)cc1 (configuration not stated) | -1 | nt | -3% | nt | nt | nt
CC(=O)N1CCC(N(Cc2ccc(C)o2)C(=O)Nc2ccccc2F)CC1 | nt | 4% | nt | 8% | nt | nt
COC(=O)[C@@H]1[C@@H](C#N)C2(c3ccccc3-c3ccccc32)N(c2ccc(Cl)cc2)N1C#N | -5 | -6% | -4%[46.1 µM] | -3% | -7 | 10µM*
CCn1cc(/C=C/c2cc[n+](C)cc2)c2ccccc21 | -17 | nt | 4% | nt | -25 | nt
COc1ccc(-c2nc3nc(C)cc(Nc4ccc(C(C)=O)cc4)n3n2)cc1 | nt | -2% | nt | -1% | nt | nt
SMILES | TSHR antagonist | TRb SRC2 PPI | TCR activator | TexasRed fluor | Coupling enz | NPSR antagonist
CCCCC1=CC2=C(c3ccco3)C(=O)C(C)(OC(=O)c3ccc(OC)cc3)C(=O)C2=CN1CCOC (configuration not stated) | -7 | 1%[11.2 µM] | -13% | -2%[11.2 µM] | -7 | -20%
CCOC(=O)N1CCN(C(=O)Nc2ccc3nc(-c4ccccn4)c(-c4ccccn4)nc3c2)CC1 | -1 | -4% | -128% | 1% | -15 | 3%[46.1 µM]
Cc1ccc(CNc2ccc3c(c2)OCO3)cc1 | nt | ? | 6% | 1% | -37* | -10%[46.1 µM]
COc1cccc(C(=O)N2CCN(c3ccc(N4CCOCC4)nn3)CC2)c1 | -29 | nt | 4% | nt | nt | nt
Brc1ccc2c(c1)OCCOCCOc1cc(Br)ccc1OCCOCCOCCO2 | 7 | 4% | 2% | -2% | -1 | -16%[46.1 µM]
CC[C@H](C)[C@H](NC(=O)[C@H](C)NC(=O)[C@H](Cc1cnc[nH]1)NC(=O)[C@@H]1CCCN1C(=O)CNC(=O)[C@H](CC(C)C)NC(=O)[C@H](CC(C)C)NC(=O)[C@H](Cc1ccc(O)cc1)NC(=O)CNC(=O)[C@H](C)NC(=O)[C@H](CO)NC(=O)[C@H](CC(N)=O)NC(=O)[C@H](CC(C)C)NC(=O)[C@@H](NC(=O)[C@H](Cc1c[nH]c2ccccc12)NC(=O)CN)[C@@H](C)O)C(=O)N[C@@H](CC(=O)O)C(=O)N[C@@H](CC(N)=O)C(=O)N[C@@H](Cc1cnc[nH]1)C(=O)N[C@@H](CCCNC(=N)N)C(=O)N[C@@H](CO)C(=O)N[C@@H](Cc1ccccc1)C(=O)N[C@@H](CO)C(=O)N[C@@H](CC(=O)O)C(=O)N[C@@H](CCCCN)C(=O)N[C@@H](Cc1cnc[nH]1)C(=O)NCC(=O)N[C@@H](CC(C)C)C(=O)N[C@H](C(N)=O)[C@@H](C)O | nt | -1% | nt | 1% | -1 | nt
Cc1ccc2sc(NNC(=O)c3cc(=O)c4ccccc4o3)nc2c1C | 3 | 11% | -10% | -16% | -47* | -23%
Cc1cccc2c1-c1sc(C(=O)N3CCN(c4ccccc4)CC3)cc1CO2 | nt | 7% | nt | 3% | nt | nt
COc1ccc(-n2c(N)c(C#N)c3ccc([N+](=O)[O-])cc3c2=O)cc1 | -2 | 1% | -2%[46.1 µM] | -5% | -42* | 0%[46.1 µM]
NS(=O)(=O)c1ccc(CNC(=O)c2cc(-c3ccccn3)nc3ccc(Cl)cc23)cc1 | -11 | -8% | 3% | 0% | -3 | 13µM*
CCC(=O)Nc1c(S(=O)(=O)c2ccccc2)c2nc3ccccc3nc2n1C(C)c1ccccc1 (configuration not stated) | -1 | 3% | -9% | -6% | -3 | -34%
COc1cc(OC)c(NC2=CC(=O)C(=O)c3ccccc32)cc1Cl | -3 | nt | 1% | nt | -50* | nt
CCc1ccc(NC(=O)c2oc3c(c2C)-c2[nH]ncc2CC3)cc1 | nt | -7% | nt | 1% | nt | nt
Cc1cc(NN)nc(NS(=O)(=O)c2ccc(Cl)cc2)n1 | 2 | 0% | 4% | -6% | 0 | 4%
O=C(Nc1ccc(F)c(Cl)c1)c1cc(S(=O)(=O)NCc2ccc3c(c2)OCO3)ccc1F | nt | 2% | nt | -1% | nt | nt
O=[N+]([O-])c1ccc(COc2cccc3cccnc23)cc1 | 3 | nt | -9% | nt | -9 | nt
CCOC(=O)c1cc(-c2ccc(OC)cc2)n(CCC(=O)NC2CCC(C)CC2)c1C (configuration not stated) | nt | -5% | nt | -1% | nt | nt
O=C(CSc1nc(-c2ccccc2F)nc2nc[nH]c12)Nc1c(Cl)cc(Cl)cc1Cl | -6 | 0% | 11%[46.1 µM] | -3% | 2 | 5µM*
OCCN(CCO)c1nc(N2CCCCC2)c2nc(N(CCO)CCO)nc(N3CCCCC3)c2n1 | nt | ? | -4% | 40µM*![fluorescent] | 2 | -53%
O=C(/C=C/c1ccccc1)c1cc(Br)ccc(=O)c1O | -85* | -8% | -1% | ? | -3 | ?
Cc1c(Cl)cccc1N1C(=O)C(N2C(=O)c3cccc([N+](=O)[O-])c3C2=O)C1c1cccs1 (configuration not stated) | 2 | 3% | 3% | 1% | -42* | ?
COc1ccc(Cn2c(C(=O)O)c(CNCCc3cccs3)c3ccc(C)cc32)cc1 | nt | -1% | nt | 0% | nt | nt
Nc1ccc(N)c(C(=O)O)c1 | -4 | -18% | 4% | ? | -34* | -18%
